The whole screen tested about 52,000 compounds, of which about 4,300 (8.3%) were called active. For the sample, actives were picked, then their nearest neighbours and some compounds at random. A number with no mark means an inactive call. Cut-off read from the data, not from the text of the source: active = survival mostly below about 52% (no sharp cut-off); inactive = mostly above about 56%.
The compounds below were run on DeltatarO mutant (assay: growth inhibition of S. aureus wild type versus tarO mutant, primary screen, teichoic acid synthesis inhibitors, RN4220, OD600 (AID 463173)). Conditions: OD600, 18 h, stronger effect = lower value, screened at 18.75 µg/mL (by protocol).

Row | SMILES | survival
1 | CCCCNc1cc(N2CCN(C3CCCCC3)CC2)c2noc3c2c1C(=O)c1ccccc1-3 | -5% (active)
2 | C=Cc1ccc(CSc2nc(-c3ccc(Cl)cc3)nc3c2Cc2c(CO)cnc(C)c2O3)cc1 | 70%
3 | CCN1CCC(N(Cc2cccc(OC)c2)C(=O)Nc2ccc(C)cc2Cl)CC1 | 66%
4 | COc1cccc(CNC(=O)c2cc(S(=O)(=O)N3CCCCC3)c[nH]2)c1 | 64%
5 | COCCCNC(=O)CSc1nc2cc(OC)c(OC)cc2c2nc(-c3ccccc3)nn12 | 78%
6 | CCOc1ccc(C(=O)NCCc2sc(-c3ccc(C)cc3)nc2C)cc1 | -1% (active)
7 | CCc1nnc(NC(=O)c2cc(=O)c3cc(C)ccc3o2)s1 | 79%
8 | Cc1ccc(NC(=O)c2ccc(=O)n(CC(=O)Nc3ccccc3)n2)cc1 | 85%
9 | Cc1cc(C)cc(NC(=O)c2cc3c(=O)n(Cc4ccco4)ccc3nc2C)c1 | 73%
10 | COc1cccc(NC(=O)CSc2nc3c([nH]c4ccccc43)c(=O)n2-c2ccccc2)c1 | 76%
11 | Cc1ccc2oc(-c3cccc(NC(=O)c4sc5c([N+](=O)[O-])cccc5c4Cl)c3)nc2c1 | 67%
12 | COc1cc(CN(C(=O)c2ccccc2F)C2CCS(=O)(=O)C2)cc(OC)c1OC (centres undefined) | 46%
13 | CCN(CC)C(NC(=O)c1ccccc1)C(=O)c1ccccc1 (centres undefined) | 85%
14 | COCCNC(=O)CCCn1c(SCc2ccccc2Cl)nc2c(sc3ccccc32)c1=O | 129%
15 | COc1ccc(NC(=O)CSc2nc(-c3ccccc3)cc(-c3cc(OC)c(OC)c(OC)c3)c2C#N)c(OC)c1 | 54%
16 | COc1ccc(Nc2oc(/C=C/c3ccc(OC)c(OC)c3)nc2C#N)cc1 | 73%
17 | COCCCNc1nc2c(-c3ccccc3)nnn2c2ccccc12 | 78%
18 | COc1ccc(-c2nc3nc(C)cc(Nc4cccc(C(F)(F)F)c4)n3n2)cc1 | 63%
19 | COc1ccccc1CNC(=O)CCn1c(=O)c2cccn2c2cccnc21 | 80%
20 | CCCCCOc1ccc(/C=C/C(=O)Nc2sc3c(c2C(=O)OCC)CCC3)cc1OC | 66%

Row | SMILES | survival
21 | Cc1ccccc1Nc1c(-c2ccncc2)nc2ccc(Cl)cn12 | 118%
22 | COc1cccc(NS(=O)(=O)c2ccc3[nH]cc(C(=O)N4CCCCCC4)c(=O)c3c2)c1 | 124%
23 | CC(C)(C)C1CCc2c(sc(NC(=O)c3cc4ccccc4c(=O)o3)c2C(N)=O)C1 (centres undefined) | 44% (active)
24 | O=C(CSc1nc2nccnc2c(=O)n1CCc1c[nH]c2ccccc12)Nc1ccccc1F | 46% (active)
25 | COCCNc1oc(-c2ccccc2)nc1S(=O)(=O)c1ccc(Br)cc1 | 79%
26 | CCC(C)C(NC(=O)c1cc(C)oc1C)C(=O)O (centres undefined) | 95%
27 | Cc1cc(C)cc(N(CC(=O)NCc2ccco2)C(=O)c2snc(C(N)=O)c2N)c1 | 93%
28 | CCc1c(C)c2ccc(O)c(CN3CCN(c4cc(Cl)ccc4C)CC3)c2oc1=O | 54%
29 | C=Cc1ccc(CN2C(=O)N(c3cccc(Cl)c3)S(=O)(=O)c3ccccc32)cc1 | 64%
30 | Cc1ccc(/C=C/c2onc(C)c2S(=O)(=O)N2CCC(C(=O)Nc3ccccc3C(F)(F)F)CC2)cc1 | 75%
31 | COc1ccc(OC)c(NC(=O)c2cc3cccc(OC)c3oc2=O)c1 | 77%
32 | CCOC(=O)c1ccccc1NC(=O)CN1CCCN(Cc2cc(C)ccc2C)S1(=O)=O | 126%
33 | Cc1ccc2onc(CC(=O)N3CCN(c4ccccc4)CC3)c2c1 | 40% (active)
34 | Cc1ccc(NS(=O)(=O)c2c(C)nc3sccn3c2=O)c(Cl)c1 | 132%
35 | COC(=O)CC1Oc2ccc(Cl)cc2-n2cc(-c3ccc(C)cc3)nc21 (centres undefined) | 80%
36 | COc1ccc(-c2ccc(CCC(=O)O)n2-c2ccccc2C(F)(F)F)cc1 | 116%
37 | CC1CCc2c(sc(NC(=O)CCCOc3ccc(C(C)(C)C)cc3)c2C(N)=O)C1 (centres undefined) | 60%
38 | COc1ccccc1NC(=O)c1nc(SCc2ccc(F)cc2)ncc1Cl | 77%
39 | Cc1ccc(CNC(=O)c2cc3c(s2)-c2c(C)cccc2OC3)cc1 | 68%
40 | COc1ccc(OCc2ccc(-c3nc(C#N)c(NCc4ccccc4)o3)o2)cc1 | 78%

Row | SMILES | survival
41 | Cc1ccc(-n2nc(C)c3c(C)cc(=O)n(CC(=O)Nc4cc(Cl)ccc4C)c32)cc1 | 125%
42 | Cc1ccc(Nc2c(-c3c[nH]c4ccccc34)nc3cc(C)ccn23)cc1 | 80% (active)
43 | Cc1ccc(C)c(Cn2c(=O)n(CCCCC(=O)NCc3ccccc3Cl)c(=O)c3ccccc32)c1 | 107%
44 | O=C(NCCc1ccccc1)c1cc(-c2cccc(Cl)c2)on1 | 76%
45 | O=C(NCCCc1ccccc1)c1ccc2c(c1)sc1nc(-c3ccc(F)cc3)cn12 | 44% (active)
46 | Cc1cc(C)n(-c2nc3ccccc3nc2Nc2cc(C(=O)O)ccc2C)n1 | 42% (active)
47 | Cc1ccc(-c2nnc(SCc3cccc(C#N)c3)o2)cc1 | 62%
48 | Cc1nc2ccn(Cc3cccnc3)c(=O)c2cc1C(=O)NCc1ccccc1 | 72%
49 | O=C(CCC1N=C2c3ccccc3N=C(SCc3ccccc3Cl)N2C1=O)N1CCN(c2ccccc2)CC1 (centres undefined) | 49% (active)
50 | CC1C(=O)N2CCCc3cc(S(=O)(=O)N4CCC(C(N)=O)CC4)cc1c32 (centres undefined) | 0% (active)
51 | Cc1ccccc1OCC(=O)Nc1ccccc1C(=O)OCc1cc(=O)n2c(C)csc2n1 | 94%
52 | COc1ccc(Cn2c(=O)[nH]c3cc(C(=O)N4CCN(c5cccc(OC)c5)CC4)ccc3c2=O)cc1 | 63%
53 | COc1cc(OC)c(NC(=O)N2CCSc3ccccc32)cc1Cl | 74%
54 | O=C(c1cccn2c(=O)c3cc(Cl)ccc3nc12)N1CCN(c2ccccc2F)CC1 | 76%
55 | O=c1oc2ccccc2cc1-c1cn2cc(Cc3ccc(F)cc3)sc2n1 | 128%
56 | O=C(Nc1ccccc1)C1CCN(C(=O)c2cccs2)CC1 | 67% (active)
57 | O=C(Cn1cccc1C(=O)c1ccccc1)NCc1ccc(Cl)cc1 | 98%
58 | COC(=O)c1cc2sccc2n1CC(=O)Nc1ccc(OC)c(OC)c1 | 86%
59 | CC(C)c1ccc(CN(C(=O)c2cc3ccccc3oc2=O)C2CCS(=O)(=O)C2)cc1 (centres undefined) | 51%

From PubChem BioAssay AID463173 (ICCB-Longwood Screening Facility, Harvard Medical School, 2010)
